CYP2C19 inh: blockers of cytochrome P450 2C19 activity – biochemical, luminescence, ADME assay, primary screen. P33261. CYP2C19 Supersomes, luciferin-H EGE luminescence, 30 min. inhibition, % at 5 µM. 96,000 tested, 21% active. AID 778, 2007;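 active means CYP2C19 inhibition above a set limit at 5 µM in the primary screen, cut at about 50% in these data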;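 further: plate controls were negative control wells for no effect and 2.5 mM tranylcypromine positive control for full effect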
Target sequence (P33261 whole entry, looked up): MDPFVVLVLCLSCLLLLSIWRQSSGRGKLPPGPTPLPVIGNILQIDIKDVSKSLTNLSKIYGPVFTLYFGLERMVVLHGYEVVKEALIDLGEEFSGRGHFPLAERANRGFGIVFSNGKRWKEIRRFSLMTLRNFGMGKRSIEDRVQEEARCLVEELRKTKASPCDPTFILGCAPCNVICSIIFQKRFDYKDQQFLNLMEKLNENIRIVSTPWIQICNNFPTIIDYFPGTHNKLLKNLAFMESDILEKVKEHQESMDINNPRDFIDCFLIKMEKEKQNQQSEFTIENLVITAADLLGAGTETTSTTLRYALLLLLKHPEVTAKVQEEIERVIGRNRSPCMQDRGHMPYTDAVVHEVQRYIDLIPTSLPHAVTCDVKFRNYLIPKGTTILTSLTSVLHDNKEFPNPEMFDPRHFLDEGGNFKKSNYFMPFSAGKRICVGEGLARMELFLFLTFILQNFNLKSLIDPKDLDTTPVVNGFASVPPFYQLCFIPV
CYP2C19 act: human CYP2C19 activators, primary screen, biochemical, luminescence; activation factor at 5 µM; 96,000 tested, under 10 active; Cytochrome P450 2C19 (Homo sapiens), P33261; recombinant CYP2C19, luciferin-H EGE luminescence; active compounds read high; 0 = fully inhibited enzyme, 1 = untreated enzyme; AID 1025, 2008;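 active means activation factor of at least 2 at 5 µM in the primary screen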;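 further: 0 = wells with 2.5 mM tranylcypromine and 1 = vehicle-only wells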
CYP2C9 activ: human CYP2C9 activators, primary screen, biochemical, luminescence; activation factor at 5 µM; AID 1024, 2008; 96,000 tested, 1.4% active; Cytochrome P450 2C9 (Homo sapiens), P11712; recombinant CYP2C9, luciferin-H conversion; active compounds read high; factor 1 = untreated enzyme, 0 = blocked;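 active means activation factor of 2 or more for CYP2C9 at a 5 µM dose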;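 further: 0 = sulfaphenazole-blocked wells and 1 = vehicle-only wells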
CYP2C9 inh: blockers of cytochrome P450 2C9 activity – biochemical, luminescence, ADME assay, primary screen; P11712; CYP2C9 Supersomes, luciferin-H conversion; inhibition, % at 5 µM; 96,000 tested, 20% active; AID 777, 2007;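 active means blocking of liver enzyme CYP2C9 beyond about 50% at 5 µM, limit read from the data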
Cav3 T inh: Cav3.2 calcium influx blockers – cell-based, Fluo-4 calcium fluorescence, FDSS, MLSMR library, primary screen; B-score at 10 µM; 100,000 tested, 4% active; Cav3.2-expressing cells; active compounds read low;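 active means single-dose well whose peak fluorescence ratio is a statistical outlier from its plate by either plate-standardised score or position-corrected B-score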
Starred values were filed as active, the others as inactive; / = no result given. An excerpt weighted towards active compounds, which were near 27% of everything screened.

SMILES	CYP2C19 inh	CYP2C19 act	CYP2C9 activ	CYP2C9 inh	Cav3 T inh
COc1ccccc1N1CCN(C(CNS(=O)(=O)c2ccc(C)cc2)c2cccnc2)CC1 (stereo unspecified)	58*	0.4	0.8	18	-0.43
O=C(Cn1ncc2c3ccccc3n(Cc3ccc(F)cc3)c2c1=O)N1CCN(c2ncccn2)CC1	99*	0	0	95*	-2.7
COCCCNC(=O)c1ccc(N(C)S(C)(=O)=O)cc1	-18	1.2	1.2	-20	0.36
Cc1ccc(NC(=O)c2cccc(OCc3c(C)noc3C)c2)c(C)c1	81*	0.2	0.1	88*	-1.3
CC(c1ccco1)N(C(=O)C12CC3CC(CC(C)(C3)C1)C2)c1ccccn1 (stereo unspecified)	42	0.6	0.8	23	-1.1
CCOC(=O)/C(=N\Nc1ccc(OC)cc1)c1csc(Nc2ccccc2)n1	11	0.9	0.6	44	-0.34
COc1cc(C)ccc1OCCCOc1cc(C)ccc1Cl	/	/	/	/	-0.91
Cc1ccc(NC(=O)c2c(Cl)n(C)c3ccccc23)cc1	26	0.7	2.1*	-112	/
CCCCc1nc(NCCNC(=O)c2ccccc2)c(C#N)c2c1CSC(C)(C)C2	1	1	0.7	33	-4.5*
COc1ccc(C(=O)CSc2nc(SC)ns2)cc1OC	62*	0.4	1	-2	-0.46
Cc1ccc(NC(=O)CCSc2nc(C)cc(C)n2)cc1	43	0.6	0.7	32	0.42
Cc1cc2cc(CNC(=O)c3ccc4c(c3)OCO4)ccc2n1C	72*	0.3	1.1	-9	-2.7
CCC1=C(OC(=O)N(CC)CC)N2C(=O)OC(=NCC3CC3)[C@]2(C)[C@H]2C1=CC[C@H]1C(=O)N(CC)C(=O)[C@H]12	/	/	/	/	-0.75
CS(=O)(=O)c1ccc(Cl)c(S(=O)(=O)NCc2ccccc2)c1	17	0.8	1	2	0.27
Cn1cnnc1SCCn1c(N2CCCCC2)nc2c1c(=O)[nH]c(=O)n2C	8	0.9	0.9	7	-0.32
CNC(=O)CSCc1cnn(-c2ccccc2)c1-n1cccc1	76*	0.2	0.5	45	1.2
COc1ccc(OC)c(S(=O)(=O)N2CCCc3ccccc32)c1	84*	0.2	1.7	-68	-2.7
C1=C(c2ccccc2)N2CCN=C2S1	2	1	0.9	7	0.15
COc1ccccc1CN1C(=O)[C@@H]2C(CC(N)=O)NC3(C(=O)Nc4c3ccc(Cl)c4C)[C@@H]2C1=O (stereo partly specified)	-2	1	1	4	/
CCOC(=O)N1CCN(C(=O)c2nc3ccccc3s2)CC1	16	0.8	1	4	-0.5
CCS(=O)(=O)Nc1ccc(C(=O)OC)cc1	64*	0.4	0.3	69*	0.045
CC1(C)CC(=O)c2cc(OCC(=O)O)ccc2O1	3	1	1	3	0.14
Cc1ccc2c(c1)cc(CN(Cc1ccco1)S(=O)(=O)c1ccccc1)c1nnnn12	11	0.9	0.9	11	0.019
COc1cccc(C2CC(c3cccs3)=NN2C(=S)Nc2ccccc2)c1OC (stereo unspecified)	24	0.8	0.6	43	-4.1
O=c1[nH]c(SCc2ccccc2Cl)nc2c1cnn2-c1ccccc1	-6	1.1	1	2	/
SMILES	CYP2C19 inh	CYP2C19 act	CYP2C9 activ	CYP2C9 inh	Cav3 T inh
COC(=O)COc1ccc(S(=O)(=O)Nc2ccc(C(N)=O)cc2)cc1	-9	1.1	0.9	10	-1.2
CN1CCN(C(=O)N2c3ccccc3C=Cc3ccccc32)CC1	7	0.9	1	1	0.71
Clc1ccc(-n2nnnc2-c2ccccc2)cc1Cl	95*	0	0.7	32	-1.2
CCOc1ccc2[nH]c(=O)c(CN(CC3CCCN3CC)C(=O)NCc3ccccc3)cc2c1 (stereo unspecified)	19	0.8	0.8	20	-0.62
Cc1sc2nc(SCC(=O)NCc3cccs3)[nH]c(=O)c2c1C	19	0.8	0.3	67*	-1.7
CCCCn1c(-c2csc3c2CCC(C)C3)n[nH]c1=S (stereo unspecified)	26	0.7	0.5	47	-1.6
COc1ccccc1C(c1nnnn1C1CCCC1)N1CCN2CCCC2C1 (stereo unspecified)	43	0.6	0.1	85*	0.13
COc1cc(/C=N/NC(=O)c2cccc([N+](=O)[O-])c2)ccc1OCc1ccc(C)cc1	-3	1	1.2	-24	0.0039
COc1ccccc1NC(=O)C1(C)Cc2ccccc2C(=O)O1 (stereo unspecified)	40	0.6	2.3*	-134	0.67
Cc1ccc(C2CC(c3ccccc3)=NN2C(=S)Nc2ccccc2)o1 (stereo unspecified)	34	0.7	0.4	56*	-7.5*
CCN(CCNS(=O)(=O)c1ccc2c(c1)oc(=O)n2C)c1ccccc1	65*	0.3	1.9	-86	0.015
Cc1ccc(NC(=O)CCCCCC2NC(=O)NC2C)cc1 (stereo unspecified)	61*	0.4	1.5	-48	0.94
COc1cc2c3nnc(-c4ccc(F)cc4)c-3cn(Cc3ccc(F)cc3)c2cc1OC	34	0.7	0.2	77*	-0.063

Source: PubChem BioAssay (several laboratories)
